High-throughput results (PubChem BioAssay)
Cy5 interf NS3h = Cy5 fluorescence quenchers or enhancers, artefact control for HCV NS3 helicase inhibitor project, biochemical, ChemBridge library, Cy5 readout. Cy5-dT15 DNA with NS3h, fluorescence interference; actives lie on both sides; signal over control mean, under 1 quenches. fluorescence interference ratio at 100 µM. 16,000 compounds, 6% hits. AID 720488, 2013;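 active = compound fluorescence over control fluorescence at most 0.8, a quencher, or at least a set upper limit, an enhancer; inactive = ratio between 0.8 and the set upper limit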
HCV NS3h FP = HCV NS3 helicase inhibitors, primary screen, biochemical, fluorescence polarization, ChemBridge library; Hepatitis C virus NS3 helicase; NS3h Cy5-dT15 DNA binding; inhibition, % at 100 µM; 16,000 compounds, 1.6% hits; AID 687043, 2013;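 active = inhibition above the average over every tested compound plus 3 SD, cut at about 40% in these data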
Active calls of the source: *. Hits are enriched below; roughly 7.6% of the tested compounds scored in any of these assays.

SMILES	Cy5 interf NS3h	HCV NS3h FP
COc1ccccc1OCCNc1cc(Cl)ccc1[N+](=O)[O-]	1	3
Cc1cccc(C(C)C)c1NC(=O)CCCOc1ccc(Cl)cc1Cl	1	5
Cc1cc(C)c(N2C(=O)NC(=O)C(=Cc3ccoc3)C2=O)c(C)c1	1	42*
Cc1ccc(C(=O)N/C(=C\c2cccc([N+](=O)[O-])c2)C(=O)Nc2ccc(C)c(C)c2)cc1	1.2*	2
CC1(C)C(c2cccs2)=[N+]([O-])C2(CCCCC/C2=N/NC(N)=O)N1O (stereo not drawn)	1	-1
O=C(NCCc1ccc(Cl)cc1)C(=O)Nc1ccccc1	1.1	4
CC1CCN(C(=O)c2ccc(I)cc2)CC1	0.99	5
CC(=O)NC1=C(N(C)C)C(=O)c2ccccc2C1=O	0.91	-21
O=C(Oc1ccc(-c2ccccc2)cc1)c1ccccc1[N+](=O)[O-]	1.1	2
CCOc1ccc(NC(=O)CSc2nc3ccccc3[nH]2)cc1	0.92	2
Cc1ccc2oc(C(Cl)(Cl)Cl)cc(=O)c2c1	0.6*	-2
O=C(CSCc1cccc(Br)c1)N=Nc1c(O)[nH]c2ccccc12	0.8*	16
CC(=O)Oc1ccc(C(=O)Nc2cccc(C(=O)NCC(C)C)c2)cc1	0.97	7
O=[N+]([O-])c1ccc(N2CCN(CCO)CC2)cc1NCCc1ccccc1	0.96	8
CC(=O)c1ccc(NC(=S)NC(NC(=O)c2ccc(Cl)cc2Cl)C(Cl)(Cl)Cl)cc1 (stereo not drawn)	1	0
O=C(NCCNc1ccc([N+](=O)[O-])cc1)c1cccc(Br)c1	1	20
CCOc1cc(/C=C2\SC(=S)N(CC(C)C)C2=O)ccc1O	0.78*	13
CCN(CC)CCN1C(=O)C(O)=C(C(=O)/C=C/c2ccccc2)C1c1ccc(OC)cc1 (stereo not drawn)	1.2*	26
O=C(Nc1cccc(Cl)c1)c1ccccc1Br	0.8*	-2
COc1cc(NC(=O)c2ccc([N+](=O)[O-])cc2)ccc1NC(=O)c1ccco1	0.94	1
CC(C1CC1)N(Cc1ccccc1)C(=O)Nc1cccc([N+](=O)[O-])c1 (stereo not drawn)	0.61*	7
CCOc1c(/C=C2\C(=O)NN(c3ccccc3)C2=O)cccc1OC	1	10
Cc1cccn2c(=O)c(/C=C3\SC(=S)N(Cc4ccccc4)C3=O)c(NCCCn3ccnc3)nc12	0.59*	7
COc1cc(/C=C2\NC(=S)NC2=O)ccc1OC(=O)C12CC3CC(CC(C3)C1)C2	0.68*	7
COc1ccc(NC(=O)COc2ccc(C(C)(C)c3ccccc3)cc2)c(OC)c1	0.97	8
SMILES	Cy5 interf NS3h	HCV NS3h FP
O=C1NC(=S)N(c2ccccc2)C(=O)/C1=C/c1ccc(Br)cc1	0.96	-4
O=C1CC(c2ccccc2)CC2=C1C(c1ccc([N+](=O)[O-])cc1)Nc1ccc(C(=O)c3ccccc3)cc1N2 (stereo not drawn)	1.1	10
O=C1NC(=S)S/C1=C/c1cc(Br)ccc1OCc1ccccc1Cl	1	10
Cc1cc2ncn(C(=O)c3ccc([N+](=O)[O-])cc3)c2cc1C	0.94	7
O=C(c1cc(F)c(F)cc1Cl)N1CCN(c2ccc([N+](=O)[O-])c(N3CCCC3)c2)CC1	0.67*	27
COc1ccc2c(Cl)c(C(=O)Nc3ccc(N4CCOCC4)cc3)sc2c1	0.97	9
CC(c1ccccc1)c1nnc(NC(=O)c2cccs2)s1 (stereo not drawn)	0.92	36
O=c1oc(-c2ccccc2Cl)nc2ccc(-c3ccc4nc(-c5ccccc5Cl)oc(=O)c4c3)cc12	0.69*	1
COCCCNC(=O)CN(c1ccc(F)cc1)S(=O)(=O)c1ccccc1	1	4
COc1ccc(N(CC(=O)Nc2ccccc2Cl)S(=O)(=O)c2ccc(C)cc2)c(OC)c1	1.2*	-1
C=CCN1C(=O)c2ccccc2C1(O)c1ccc(OC)cc1 (stereo not drawn)	0.74*	9
Cc1nc2sc3c(c2c(=O)[nH]1)CCC3	0.63*	2
CCOc1ccc(NC2(c3ccccc3)C(=O)c3ccccc3C2=O)cc1	1.1	20
O=C(/C=C/c1ccc(-c2ccccc2[N+](=O)[O-])o1)C12CC3CC(CC(C3)C1)C2	1.1	4
CCOc1cccc(C(=O)Nc2ccc3nn(-c4ccc(F)cc4)nc3c2)c1	1.1	-24
CC(C)N1C(=O)/C(=C2/C(=O)N(C)c3ccccc32)SC1=S	1.1	14
COc1cccc(C=C2C(=O)NC(=S)NC2=O)c1OC	1.1	-10
COc1ccccc1OCCCOc1ccccc1OC	0.98	7
O=C1NC(=S)N(c2ccc(F)cc2)C(=O)/C1=C/c1ccc(F)cc1	0.65*	8
